About 13,000 (27%) of roughly 48,000 compounds showed an effect of 50% or more. This is one part of the list.
What follows are molecules tested on Wolbachia pipientis (assay: Anti-Wolbachia Cell-Based Screen). Details: 5 µM.
Assay type: functional
Design: scale not given: in the data most compounds retested in dose-response had high values

Going from `Cc1ccc(OCC(O)CN(C)CC(=O)Nc2cc(C)on2)c(C)c1` (stereo not drawn) to `Cc1ccc(NC(=O)N(C)Cc2cnn(C)c2)cc1OCC(F)F`, the “Percent Effect” value falls from 9.432% to -4.297%.

Compared with `O=C(O)C(=O)O.c1cnc(-c2noc(C3CN(Cc4ccc5c(c4)CCO5)C3)n2)nc1`, `O=C(Cc1ccccc1)N1CCOC(c2nc(-c3ncccn3)no2)C1` (stereo not drawn) is higher in “Percent Effect” value: 8.464% for the first, 104.4% for the second.

First: Cc1noc([C@@H]2CCO[C@@H]3CCN(C(=O)Cc4ccsc4)C[C@@H]32)n1
Second: O=C(Cc1ccsc1)N1CCOC(c2nc(-c3ncccn3)no2)C1 (stereo not drawn)
The “Percent Effect” value of the first is lower: 6.284% for the first, 131.4% for the second.

Compared with `Cc1n[nH]c(C2CN(C(=O)CCc3ccsc3)CCO2)n1` (stereo not drawn), `Cc1ccn(CCC(=O)N2CCOC(c3nc(-c4cccs4)no3)C2)n1` (stereo not drawn) is higher in “Percent Effect” value: -9.569% for the first, -6.468% for the second.

Compared with `Cc1ccc2c(C)c(C(=O)NCc3csc(N)n3)oc2c1`, `Cc1csc(CNC(=O)Cc2ccc3c(c2)OCCO3)n1` is lower in “Percent Effect” value: 24.68% for the first, -1.573% for the second.

First: Cc1cc(S(=O)(=O)NCC[S+](C)[O-])c(F)cc1F (stereo not drawn)
Second: Cc1cc(S(=O)(=O)NCC(C)(C)N)c(F)cc1F.Cl
The “Percent Effect” value of the first is lower: 90.6% for the first, 106.9% for the second.

Going from `Cc1ccc(S(=O)(=O)NCCCN2CCC(O)CC2)c(F)c1` to `Cc1cc(F)c(S(=O)(=O)NCCCN2CCC(O)CC2)cc1F`, the “Percent Effect” value falls from 10.81% to 7.324%.

Compared with `Cc1cc(S(=O)(=O)NC(C)(C)CN)c(F)cc1F.Cl`, `Cc1cc(F)c(S(=O)(=O)NCC(C)(C)N)cc1F.Cl` is lower in “Percent Effect” value: 112.3% for the first, 99.53% for the second.

Compared with `CCc1nc(NS(=O)(=O)c2cc(C)c(F)cc2Cl)no1`, `Cc1cc(F)c(S(=O)(=O)NCc2ccnc(N(C)C)n2)cc1F` is lower in “Percent Effect” value: -1.735% for the first, -5.146% for the second.

Compared with `Cc1c(F)cccc1S(=O)(=O)NC(C)(C)CN.Cl`, `Cc1ccc(S(=O)(=O)NC(C)(C)CN)c(F)c1.Cl` is lower in “Percent Effect” value: -6.464% for the first, -7.288% for the second.

First: Cc1ccc(S(=O)(=O)NCc2cnn(C)c2)c(F)c1
Second: Cc1ccc(S(=O)(=O)NCC(C)(C)N)c(F)c1.Cl
The “Percent Effect” value of the first is lower: 1.109% for the first, 102.6% for the second.

First: Cc1ccc(F)c(NCC(C)(C)S(C)(=O)=O)c1
Second: Cc1c(F)cccc1S(=O)(=O)NCC(C)(C)CC(C)O (stereo not drawn)
The “Percent Effect” value of the first is higher: -3.079% for the first, -11.41% for the second.

Compared with `Cc1c(F)cccc1S(=O)(=O)NCCN.Cl`, `Cc1sc(Br)cc1S(=O)(=O)NCCN.Cl` is lower in “Percent Effect” value: -3.419% for the first, -12.99% for the second.

Compared with `Cc1nn(C)cc1CN(C)Cc1cc2c(cc1OC(F)F)OCO2`, `COc1ccc(C(=O)N(Cc2cnn(C)c2)C(C)C)cc1OC(F)F` is higher in “Percent Effect” value: 5.231% for the first, 110.3% for the second.

Going from `CCS(=O)(=O)N1CCC(c2nccn2Cc2ccncc2)CC1` to `CCS(=O)(=O)N(C)C1CCN(C(=O)c2ccc(Cl)cc2)CC1`, the “Percent Effect” value falls from 17.72% to -4.195%.

Compared with `COc1cccc(OCCCc2cc(C#N)ccn2)c1`, `CCCc1noc(CS(=O)(=O)c2cccc(OC)c2)n1` is higher in “Percent Effect” value: -11.05% for the first, 19.11% for the second.

Compared with `Cc1cccc(C(C(=O)NCc2nc(-c3cccnc3)no2)N(C)C)c1` (stereo not drawn), `Cc1noc(C)c1C(=O)N(C)C(C)c1ccncc1` (stereo not drawn) is lower in “Percent Effect” value: -3.627% for the first, -19.42% for the second.

Going from `CC1=C[C@@H](CN2CCOCC2)[C@H](C(C)C)C[C@H]1Cc1nnc(C)o1` to `Cc1nnc(CN2CCC3(CCC(=O)N([C@H]4CC[C@H](O)CC4)C3)CC2)o1`, the “Percent Effect” value rises from -6.193% to 5.383%.

Going from `Cc1cc(S(=O)(=O)NCC(C)(O)CN(C)C)c(F)cc1F` (stereo not drawn) to `Cc1sc(Br)cc1S(=O)(=O)NCCCN.Cl`, the “Percent Effect” value falls from 86.13% to -10.31%.

First: Cc1cc2[nH]cc(C(=O)N3CCCCC3c3ccc(F)cc3)c(=O)n2n1 (stereo not drawn)
Second: Cc1[nH]c(=O)[nH]c(=O)c1CC(=O)N1CCC(Oc2ccc(F)cc2)CC1
The “Percent Effect” value of the first is higher: -0.32% for the first, -20.3% for the second.

First: Cc1ncsc1C(=O)N(C)CCc1ccncc1
Second: Cc1ncsc1CNC(=O)N(Cc1ccccc1)CC(C)(C)O
The “Percent Effect” value of the first is higher: -1.181% for the first, -10.76% for the second.

Going from `COc1ccccc1CC1CCCN(CCN2CCOC2=O)C1` (stereo not drawn) to `O=C1OCCN1CC(=O)N1C[C@H]2CC[C@@H]1CN(C(=O)c1ccccc1)C2`, the “Percent Effect” value rises from -15.91% to -14.7%.

Compared with `Cc1cccc(OC2CCN(C(=O)NCCn3ccnc3)CC2)c1C`, `Br.Cc1ccccc1OC1CCN(CC(=O)Nc2ccn(C)n2)CC1` is higher in “Percent Effect” value: -9.4% for the first, 95.2% for the second.

Going from `Cn1ccc(NC(=O)CN2C[C@H]3CC[C@@H]2CN(Cc2ccccn2)C3)n1` to `COCCN1C[C@H]2CC[C@@H]1CN(CC(=O)Nc1ccn(C)n1)C2`, the “Percent Effect” value rises from -23.26% to 0.2654%.

First: Br.Cc1ccccc1OC1CCN(CC(=O)Nc2cnn(C)c2C)CC1
Second: Cc1ccccc1OC1CCN(CC(=O)Nc2cn(C)nc2C)CC1
The “Percent Effect” value of the first is lower: 127.8% for the first, 143.3% for the second.

First: Cc1nn(C)c(C)c1NC(=O)CNC(c1ccccc1)C1CCC1 (stereo not drawn)
Second: Cc1ccccc1OC1CCN(CC(=O)Nc2c(C)nn(C)c2C)CC1
The “Percent Effect” value of the first is lower: -2.911% for the first, 133% for the second.

Compared with `Cc1cccc2sc(NC(=O)CN3CCC(C)CC3)nc12`, `CCn1cc(NC(=O)CN2CCC(Oc3ccccc3C)CC2)c(C)n1` is higher in “Percent Effect” value: -4.691% for the first, 103.8% for the second.

Going from `CC(=O)c1ccc(CN2CC(Oc3ccccc3C)C2)cc1` to `CC(=O)c1cccc(CN2CC(Oc3ccccc3C)C2)c1`, the “Percent Effect” value rises from 1.561% to 6.758%.

First: Cc1nn(C)c(C)c1NC(=O)CN1CCOC(Cn2cccn2)C1 (stereo not drawn)
Second: CCn1cc(NC(=O)CN2CCC(Oc3ccc(F)cc3)CC2)c(C)n1.Cl
The “Percent Effect” value of the first is lower: -5.215% for the first, 113.2% for the second.

Compared with `CC(O)CNC(=O)NCCCN1CCN(c2ncccn2)CC1` (stereo not drawn), `CC(C)=CCN1CCN(C(C)c2cccnc2)CC1` (stereo not drawn) is higher in “Percent Effect” value: -2.851% for the first, 2.838% for the second.

Going from `CCOCCn1nnc(C2(NC(=O)c3ccccc3)CCCC2)n1` to `CCOCCC(=O)N(C)CC1Cc2ccccc2CN1C` (stereo not drawn), the “Percent Effect” value rises from -1.903% to 13.82%.

Going from `CN(C)CCOc1ccc(CNC(=O)c2cccc3[nH]ncc23)cc1` to `CCOc1ccc(C(=O)N(Cc2cnn(C)c2)C(C)C)cc1`, the “Percent Effect” value falls from -2.455% to -5.805%.

Compared with `CN(C)C(=O)CCCNc1ncc2c(n1)CCN2c1ccccc1`, `CN1CC=C(CCN(C)C(=O)CCc2ccccc2)CC1` is higher in “Percent Effect” value: -14.16% for the first, 90.24% for the second.

First: Cn1c(=O)oc2ccc(NC(=O)N3CCSCC3)cc21
Second: Cc1csc(CNC(=O)Nc2ccc3c(c2)OCO3)n1
The “Percent Effect” value of the first is lower: -14.24% for the first, 95.91% for the second.

First: Cn1nc2c(cc1=O)CN(Cc1nnc(C3CC3)o1)CC2
Second: Cc1ccc(CN2CCc3c(C(=O)N(C)C)n[nH]c3C2)o1
The “Percent Effect” value of the first is higher: 7.472% for the first, -11.98% for the second.

Going from `O=C(Nc1ccccc1)c1ccc2c(c1)C1(CCCCC1)CN2.O=C(O)C(F)(F)F` to `NS(=O)(=O)c1ccc(NC(=O)CSc2ccc3c(c2)CCC3)cc1`, the “Percent Effect” value rises from 15.72% to 16.99%.

First: CCOC(CC)C(=O)NCc1cccc(N2CCCCC2=O)c1 (stereo not drawn)
Second: CCc1ccccc1OCCN(C)C(=O)CCN1CCCO1
The “Percent Effect” value of the first is lower: -0.7778% for the first, 2.484% for the second.

Going from `CCN1CC(C(=O)N2CCC(Oc3ccccc3C)CC2)CC1=O` (stereo not drawn) to `COc1cccc2c1OCC(C(=O)N1CCC(N3CCOC3=O)CC1)C2` (stereo not drawn), the “Percent Effect” value rises from -3.691% to -3.402%.

Going from `N#Cc1ccc(OC2CCN(CC(=O)NCC(F)(F)F)CC2)cc1` to `O=C(c1ccc(Cl)cc1)N1CCC(N2CCOC2=O)CC1`, the “Percent Effect” value rises from 6.533% to 107.7%.

First: O=c1[nH]c(N2CCN(C3CC3)CC2)nc2c1cnn2-c1ccccc1
Second: O=C(c1ccc(Cl)cc1)N1CCC(N2CCCOC2=O)CC1
The “Percent Effect” value of the first is lower: 4.194% for the first, 100% for the second.

Compared with `O=C(NCc1cccs1)NCC(O)(c1cccs1)C1CC1` (stereo not drawn), `Cc1csc(CNC(=O)NCC2(c3ccc4c(c3)OCO4)CC2)n1` is higher in “Percent Effect” value: 4.96% for the first, 126.6% for the second.

Compared with `Cc1n[nH]cc1CNCC1(c2ccc3c(c2)OCO3)CCOCC1.Cl`, `Cc1ncsc1CNC(=O)NCC1(c2ccc3c(c2)OCO3)CC1` is higher in “Percent Effect” value: 4.447% for the first, 120.8% for the second.

Compared with `Cc1csc(CNC(=O)NCCc2ccc3c(c2)OCCO3)n1`, `Cc1csc(CNC(=O)NCc2ccc3c(c2)OCCO3)n1` is lower in “Percent Effect” value: -0.3298% for the first, -13.77% for the second.

First: Cc1csc(CNC(=O)N(C)Cc2ccc3c(c2)OCO3)n1
Second: COc1cc(C(=O)N(Cc2cnn(C)c2)C(C)C)ccc1C
The “Percent Effect” value of the first is lower: -4.172% for the first, 113.7% for the second.

First: Cc1ccc(CNC2(Cc3cc(-c4ccccn4)on3)COC2)o1
Second: CCN(Cc1nc(COC)no1)C(=O)CCn1c(C)cc2ccccc21
The “Percent Effect” value of the first is higher: -9.349% for the first, -20.66% for the second.

Going from `COc1ccc(C(=O)N(Cc2cnn(C)c2)C(C)C)cc1Br` to `COc1cc(C(=O)N(Cc2cnn(C)c2)C(C)C)ccc1OC(C)C`, the “Percent Effect” value rises from 9.999% to 121.6%.

Compared with `COc1cc(C(=O)N(Cc2cnn(C)c2)C(C)C)ccc1OCC(N)=O`, `CCOc1ccc(C(=O)N(Cc2cnn(C)c2)C(C)C)cc1OCC` is higher in “Percent Effect” value: 4.705% for the first, 111.9% for the second.

Compared with `COc1ccc(CN(Cc2cnn(C)c2)CC(C)C)cn1`, `CC(C)N(Cc1ccc(C(F)(F)F)nc1)Cc1cnn(C)c1` is higher in “Percent Effect” value: -28.68% for the first, 15.8% for the second.

Compared with `CCSc1cc(C(=O)N(Cc2cnn(C)c2)C(C)C)ccn1`, `COCCCOc1ccc(C(=O)N(Cc2cnn(C)c2)C(C)C)cn1` is higher in “Percent Effect” value: -10.41% for the first, 5.983% for the second.

Going from `CN1C[C@@H]2CN(C(=O)C3CC=CC3)C[C@@H]2C1=O` to `CC(C)S(=O)(=O)NCC1CCCN(C(=O)c2ccc(Cl)cc2)C1` (stereo not drawn), the “Percent Effect” value falls from -1.664% to -24.01%.

Compared with `COCCC(=O)N(C)CCC1=CCN(C)CC1`, `CCN(CC1=CCN(C)CC1)C(=O)CCOC` is lower in “Percent Effect” value: 102.2% for the first, 97.45% for the second.

Compared with `CN(CCN1CCOCC1)C(=O)CCCOCCc1ccccc1`, `CCCS(=O)(=O)N(C)C(=O)CCc1ccccc1` is lower in “Percent Effect” value: 6.061% for the first, -9.766% for the second.

First: COCCC(=O)N(Cc1cccnc1)CC1CCN(C2CCCC2)CC1
Second: FC(F)(F)C1CCCn2c(CNCc3ccsc3)nnc21 (stereo not drawn)
The “Percent Effect” value of the first is lower: -4.098% for the first, 5.709% for the second.

Going from `CC(NC(=O)NCCCNS(C)(=O)=O)c1ccncc1` (stereo not drawn) to `CCc1noc(C(C)N(C)Cc2cc(Br)ccc2OC)n1` (stereo not drawn), the “Percent Effect” value rises from 0.1158% to 1.676%.

From ChEMBL document CHEMBL3988442, “University of Dundee, Small-Polar-MMV Screening Library” (2021)
